Measured values: PubChem BioAssay AID2685 (National Center for Advancing Translational Sciences (NCATS), 2010)
Hit rate of the full screen: of about 320,000 compounds, about 2,100 (0.66%) were called active. Not shown: some 53% with an inconclusive outcome. The sample holds actives, similar compounds and a random draw of the others, so the mix is not that of the screen. Calls come from the whole dose curve; as a rule, active = well fitted inhibition curve with a large enough effect in the signal ratio, with a control signal flat (not every such curve was filed as active); inconclusive = small, poorly fitted or top-dose-only effect, or effect the other way, or a change in a side signal; inactive = flat fitted curve, though single readings scatter; the % refers to the signal ratio.

Experiment: qHTS Assay for Lipid Storage Modulators in Drosophila S3 Cells;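 for cell number change: cells counted by Cell Tracker Red CMTPX staining in the red channel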; for lipid storage change, negative = inhibition: % is set by controls: 0 for no effect and ±100 for the full control effect
Conditions: BODIPY lipid droplet fluorescence, 18-24 h, cells fed with added oleic acid; cell number change: measured here: cell count max response; series mostly up to 46.1 µM; lipid storage change, negative = inhibition: at the top concentration
Procedure, shortened: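 Laser-scanning cytometry quantifies lipid droplet accumulation (500–530 nm total intensity; droplet/cell object ratio) in oleic acid-fed (400 uM added) Drosophila S3 cells treated with a concentration series. 20 uM Triacsin C defined 100% inhibition.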
Potency is the fitted concentration of half-maximal effect.

SMILES | lipid storage change, negative = inhibition | cell number change | Potency | outcome
Cn1c(C(=O)OCC(=O)NCC2CCCO2)cc2sccc21 (configuration not stated) | 0.961% (inactive) | 0.161% | – | –
O=C(Nc1ccnn1C1CCN(Cc2ccc(O)c(Cl)c2)CC1)C1CCCC1 | -0.76% (inactive) | 6.1% | – | –
CS(=O)(=O)N(CC(=O)Nc1ccccc1-c1ccccc1)c1ccccc1 | 3.31% (inactive) | 6.57% | – | –
COc1cc(OC)cc(C(=O)NCC(=O)OCC(=O)c2cc(OC)ccc2OC)c1 | – | -7.21% | 23.1 µM (active) | –
CCOC(=O)C1CCN(C(=O)c2ccc(Oc3cc(Cl)cc(Cl)c3)o2)CC1 | 4.49% (inactive) | 4.65% | – | –
O=C(Cn1c(-c2ccccc2)c[n+]2ccsc12)c1ccc(Br)cc1 | 21.2% (inactive) | – | – | –
Oc1cccc(N2Cc3ccccc3C2)c1 | -2.83% (inactive) | -1.3% | – | –
Nc1c(Cl)c(Cl)nc(C(=O)OCC(=O)NC2CCCCC2)c1Cl | – | -8.54% | 9.2 µM (active) | –
CC(=O)Nc1ccc(S(=O)(=O)NCC(=O)OCC(=O)N2CCCc3ccccc32)cc1 | 17.9% (inactive) | -6.74% | – | –
CCC(=O)Nc1ccc(-c2nnc(SCC(=O)Nc3nccs3)n2C)cc1 | 8.69% (inactive) | 0.852% | – | –
S=C1NCN(C2CCCCC2)CN1Cc1ccccc1 | 5.67% (inactive) | 2.76% | – | –
COc1ccc(-c2nc(CS(=O)CC(=O)NC3CCCCCC3)c(C)o2)cc1 (configuration not stated) | – | – | – | inactive
O=C(NC1=NCCS1)c1ccccc1Cl | 16.7% (inactive) | -14.3% | – | –
COc1ccc(CCNC(=O)COC(=O)c2cnc(C)cn2)cc1OC | 1.54% (inactive) | 5.11% | – | –
COc1ccc(OC)c(NC(=O)CC(NCCC2=CCCCC2)C(=O)O)c1 (configuration not stated) | – | 1.58% | 4.61 µM (active) | –
COC(=O)C(Cc1ccccc1)NC(=O)CNC(=O)c1sc2ccccc2c1Cl (configuration not stated) | – | -4.58% | 1.84 µM (active) | –
Cc1cccc(/C=C/c2nc3ccccc3c(=O)[nH]2)c1 | -2.08% (inactive) | -2.24% | – | –
Cc1nn(C)c(C)c1S(=O)(=O)N(CC(=O)NCCN1CCOCC1)c1ccc(C(C)C)cc1 | 7.54% (inactive) | 12.7% | – | –
CC(C)c1nc2ccc(C(=O)O)cc2[nH]1 | – | -0.0603% | 23.1 µM (active) | –
CCOC(=O)c1[nH]c2ccccc2c1NC(=O)c1nonc1C | – | 103% | 2.06 µM (active) | –

SMILES | lipid storage change, negative = inhibition | cell number change | Potency | outcome
C=CCn1c(CNC(=O)c2ccccc2F)nnc1SCC(=O)NC(C)c1ccccc1 (configuration not stated) | – | 1.35% | – | inactive
CCOC(=O)c1sc(=NC(=O)c2cccc(C)c2)n(C)c1C | 3.79% (inactive) | – | – | –
COc1ccccc1NC(=O)CCc1c(C)[nH]c(=O)c(C#N)c1C | -20.9% (inactive) | 16.5% | – | –
O=C(Nc1cccc2ncccc12)c1cccnc1 | – | 4.51% | – | inactive
C/C(CCc1ccco1)=N/NC(=O)CCC(=O)Nc1cccc(Cl)c1 | -0.598% (inactive) | 0.649% | – | –
O=C(c1cccc(C(=O)N2CCN(c3ccccc3)CC2)c1)N1CCN(c2ccccc2)CC1 | 12.8% (inactive) | -3.1% | – | –
O=C(Nc1nc2ccccc2s1)C1CC(=O)N(c2ccc(Br)cc2)C1 (configuration not stated) | – | 1.03% | – | inactive
COc1cc(C(=O)NCC(=O)OCC(=O)Nc2ncc(Cl)cc2Cl)cc(OC)c1OC | 19.4% (inactive) | – | – | –
C=CCNC(=S)NNC(=O)c1ccc(Br)cc1 | -0.112% (inactive) | -6.86% | – | –
Cc1ccc(CN2CCN(Cc3cnc(N4CCOCC4)s3)CC2CCO)cc1 (configuration not stated) | -24.1% (inactive) | -2.17% | – | –
COc1ccc(-c2cc(C(=O)c3c(N)n(C)c(=O)n(C)c3=O)c3ccccc3n2)cc1 | 15.1% (inactive) | 0.639% | – | –
CC(C)=C1C2CCC1C(C(=O)NCc1ccccc1)C2C(=O)O (configuration not stated) | – | -4.67% | 25.9 µM (active) | –
CN1CCN(C(c2ccccc2)c2ccccc2)CC1 | – | 2.24% | – | inactive
O=C(NCCC1CCCCN1S(=O)(=O)c1ccccc1)C(=O)NC1CCCC1 (configuration not stated) | 9.91% (inactive) | -1.87% | – | –
CC(=O)c1cccc(NC(=O)NC2CCCc3ccccc32)c1 (configuration not stated) | -3.84% (inactive) | -3.38% | – | –
O=C1CC(c2ccco2)CC(O)=C1C=Nc1ccccc1-c1ccccc1 (configuration not stated) | 2.69% (inactive) | 5.01% | – | –
O=C(CCCCCn1c(=O)[nH]c2ccsc2c1=O)N1CCCCC1 | -10% (inactive) | -7.73% | – | –
Cn1cc(C=O)c2cc(F)ccc21 | 0.791% (inactive) | – | – | –
COc1ccc(S(=O)(=O)N2CCCC(C(=O)NCc3ccc4c(c3)OCO4)C2)cc1 (configuration not stated) | – | 4.03% | – | inactive
CCOc1ccccc1C(=O)Nc1ccc(S(=O)(=O)Nc2nccc(C)n2)cc1 | – | -4.06% | – | inactive

SMILES | lipid storage change, negative = inhibition | cell number change | Potency | outcome
CC(=O)Nc1ccc(S(=O)(=O)Nc2nccc(C3Cc4ccccc4C(=O)O3)n2)cc1 (configuration not stated) | – | -1.08% | 14.6 µM (active) | –
Cc1cc(C(=O)COC(=O)/C=C/c2cccc(Br)c2)c(C)n1C | – | – | – | inactive
Cc1c(NC(=O)Nc2ccc([N+](=O)[O-])cc2)c(=O)n(-c2ccccc2)n1C | -3.7% (inactive) | -0.0298% | – | –
O=C(NCc1ccc2c(c1)OCO2)c1nc(S(=O)(=O)Cc2ccccc2)ncc1Cl | – | – | – | inactive
COc1ccc(OC)c(S(=O)(=O)N2CCCC(C(=O)N3CCCCCC3)C2)c1 (configuration not stated) | – | -13.8% | 3.26 µM (active) | –
COCC(C)NS(=O)(=O)c1ccc(C(=O)NCCCn2ccc3ccccc32)cc1 (configuration not stated) | – | -2.38% | – | inactive
O=C(c1cccc2ccccc12)N1CCCCC1 | – | -5.25% | 8.2 µM (active) | –
COc1ccc(S(=O)(=O)N2CCc3ccccc3C2)cc1 | -6.8% (inactive) | 4.92% | – | –
COc1ccc(S(=O)(=O)Oc2ccccc2C(=S)N2CCOCC2)cc1 | – | -29.9% | 1.46 µM (active) | –
Cc1csc(NC(=O)CSc2[nH]c(=O)ncc2C)n1 | – | – | – | inactive
CN(C)c1ccc(/C=C/C(=O)c2ccc3c(c2)OCCO3)cc1[N+](=O)[O-] | 13.5% (inactive) | 33.3% | – | –
CC(C)(C)NC(=O)C1CC(=O)N(CCc2ccc(F)cc2)C1 (configuration not stated) | – | 23% | – | inactive
O=C(O)COc1ccc2oc3c(c2c1)CCCC3 | – | 21.3% | – | inactive
O=C1C(Cl)=C(N2CCCC2)C(=O)N1c1ccccc1F | – | 2.93% | 1.46 µM (active) | –
CN(C(=O)COc1ccccc1)C1CCS(=O)(=O)C1 (configuration not stated) | – | -15.6% | – | inactive
CC(NC(=O)CN1c2cccc3cccc(c23)S1(=O)=O)c1ccc(S(N)(=O)=O)cc1 (configuration not stated) | 24.5% (inactive) | 20.8% | – | –
Cc1cccc(N2CCN(C(=O)C(Cc3ccccc3)NC(N)=O)CC2)c1C (configuration not stated) | 5.13% (inactive) | -3.7% | – | –
CCC(=O)Oc1ccc2oc(=O)cc(C)c2c1 | – | -1.41% | – | inactive
COc1ccccc1N1CCN(C(=O)C(=O)c2cn(CC(=O)N3CCCC3)c3ccccc23)CC1 | -17.6% (inactive) | -2.59% | – | –
C/C(=N\NC(=O)CC#N)c1ccc(Oc2ccccc2)cc1 | 6.93% (inactive) | 6.12% | – | –
